The list is not random: actives were taken first. Their share in the collection is about 19%.
Chronic BCR inh = qHTS Assay to Find Inhibitors of Chronic Active B-Cell Receptor Signaling | ABC-DLBCL IkBa-CBG/CBR reporter, luminescence ratio, 4 h | Potency, µM (top dose mostly 46.1 µM), actives largely listed as inhibitors | actives 0.05% (n = 340,000); active = well fitted inhibition curve with a large enough effect in the signal ratio, with a control signal flat, not every such curve was filed as active; inconclusive = small, poorly fitted or top-dose-only effect, or effect the other way, or a change in a side signal; the % refers to the signal ratio
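Compounds up to 46 uM were incubated four hours with TMD8 cells whose green CBG68 luciferase is fused to IkappaBalpha; red CBR luminescence normalised the signal, and concentration-effect curves were fitted to fusion, red and ratio data.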
TDP1 cell CPT = qHTS for Inhibitors of human tyrosyl-DNA phosphodiesterase 1 (TDP1): qHTS in cells in presence of CPT | actives 12% (n = 420,000) | AID 686979, 2013 | chicken DT40 Tdp1-/-;hTDP1 cells + 20 nM CPT, ATP luminescence, 48 h | Potency, µM (doses to about 46.2 µM), actives largely listed as inhibitors; note: nearly all actives have a fitted effect of over 55% in size
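Chicken DT40 Tdp1-/- cells complemented with human TDP1, 400 cells/well, exposed to compounds plus 20 nM camptothecin for at least 48 h at 37 C; viability read as ATP content by CellTiter-Glo luminescence.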
IL-1B inflam inh = qHTS for Inhibitors of Inflammasome Signaling: IL-1-beta AlphaLISA Primary Screen. THP-1 LPS/ATP IL-1B secretion, AlphaLISA, 16 h; hits give low values. activity change, % at 57.5 µM. actives 4.7% (n = 360,000). AID 743279, 2014; in the data active = activity change below about -50%; inconclusive = mostly about -30% to -49%
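THP-1 cells pretreated 1 hr with compounds (up to 57.5 uM final), then stimulated with LPS (250 ng/mL final) plus ATP (1.25 mM final); secreted IL-1B measured by AlphaLISA after 16 hr, decreased signal indicating inhibition.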
DT40 TDP1 no CPT = qHTS for Inhibitors of human tyrosyl-DNA phosphodiesterase 1 (TDP1): qHTS in cells in absence of CPT; DT40 Tdp1-/- hTDP1 cells, no CPT, ATP luminescence, 48 h; Potency, µM (series often up to 46.2 µM), hits mostly inhibitors; actives 15% (n = 420,000); note: nearly all actives have a fitted effect of over 55% in size
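Camptothecin absent (DMSO only). Human TDP1-complemented DT40 knockout cells, 400 cells/well, 37 °C for minimum 48 hr; ATP measured via CellTiter-Glo, 30 min dark incubation, luminescence.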
SW480 rereplic = A quantitative high throughput screen for small molecules that induce DNA re-replication in SW480 colon adenocarcinoma cells; Potency, µM (top dose mostly 46.1 µM), actives largely listed as activators; AID 624297, 2012; actives 1.8% (n = 340,000); SW480 DNA re-replication, Hoechst DNA content imaging, 48 h; note: nearly all actives have a fitted effect of over 55% in size
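Readout is total intensity of Hoechst-stained nuclei, excited at 405 nm and collected at 500-530 nm. Compound treatment lasted 48 hr at 37 C in 5% CO2 before staining.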
MCF10A rerep = A quantitative high throughput screen for small molecules that induce DNA re-replication in MCF 10a normal breast cells | actives 2.9% (n = 350,000) | MCF 10A DNA re-replication, Hoechst nuclear intensity, 48 h | Potency, µM (highest dose often 46.1 µM), most hits filed as activators | AID 624296, 2012; note: nearly all actives have a fitted effect of over 50% in size
Large screens that a line does not name were inactive. Unless noted, calls come from the whole dose curve; as a rule, active = well fitted curve in the direction sought with a large enough effect; inconclusive = small, poorly fitted or top-dose-only effect, or another doubt; inactive = no such curve, though single readings can be large; an effect the other way counts as inactive or inconclusive.

COc1cccc(N(CC(=O)NC2CCCCC2)C(=O)c2snc(C(N)=O)c2N)c1	IL-1B inflam inh -61
CCCc1n(CC)c2ccccc2[n+]1CC(O)COC1CCCCC1 (configuration not stated)	TDP1 cell CPT 5.17µM, DT40 TDP1 no CPT 4.11µM
COc1cccc(-c2nn3c(-c4cc(C)[nH]n4)nnc3s2)c1	TDP1 cell CPT 15.8µM, DT40 TDP1 no CPT 11.2µM (no result: IL-1B inflam inh)
Cc1ccc(C)c(Nc2nc(-c3ccncc3)nc3ccccc23)c1	DT40 TDP1 no CPT inconclusive, SW480 rereplic inconclusive
COc1cccc(N(C(=O)c2csnn2)C(C(=O)NC2CCCC2)c2ccccc2)c1 (configuration not stated)	none
C[C@@H](NC(=O)c1[nH]cnc1C(=O)Nc1ccccc1F)c1ccccc1	DT40 TDP1 no CPT inconclusive (no result: Chronic BCR inh, SW480 rereplic, MCF10A rerep)
CCN(CC(=O)NCc1ccc(Cl)cc1)C(=O)c1cc(S(=O)(=O)NCc2ccccc2)ccc1C	TDP1 cell CPT inconclusive, DT40 TDP1 no CPT 21µM, SW480 rereplic inconclusive, MCF10A rerep inconclusive
Cc1sc2nc(C(C)Nc3ccccc3N3CCOCC3)[nH]c(=O)c2c1C (configuration not stated)	TDP1 cell CPT inconclusive, DT40 TDP1 no CPT 15µM
CCOC(=O)C1=C(COC(=O)CNS(=O)(=O)c2ccc(NC(C)=O)cc2)NC(=O)NC1C (configuration not stated)	none (no result: Chronic BCR inh)
Cc1cc(NS(=O)(=O)c2ccc(Nc3nc(-c4ccc(C)c(C)c4)cs3)cc2)no1	Chronic BCR inh inconclusive, TDP1 cell CPT inconclusive, IL-1B inflam inh -56, DT40 TDP1 no CPT inconclusive, MCF10A rerep inconclusive
Cc1ccc2cc(CN(Cc3nnnn3C3CCCCC3)CC3CCCO3)c(=O)[nH]c2c1 (configuration not stated)	TDP1 cell CPT 15µM, DT40 TDP1 no CPT 16µM
Cc1ccc(C)c(CC(=O)N2CCCC(c3cc(C(=O)NCc4ccccc4)no3)C2)c1 (configuration not stated)	TDP1 cell CPT inconclusive, DT40 TDP1 no CPT inconclusive (no result: Chronic BCR inh, SW480 rereplic, MCF10A rerep)
CC(=O)c1ccc(Sc2nnnn2-c2ccccc2)c([N+](=O)[O-])c1	TDP1 cell CPT 2.6µM, IL-1B inflam inh -100, DT40 TDP1 no CPT 2.3µM, SW480 rereplic inconclusive, MCF10A rerep inconclusive
CC(C)C1CC(CCN)(c2ccccc2)CCO1 (configuration not stated)	TDP1 cell CPT inconclusive
CN1CCN(c2ccc(NS(=O)(=O)c3ccc(Cl)cc3)cn2)CC1	MCF10A rerep inconclusive
COc1ccccc1C(=O)N/C(=C/c1cccc([N+](=O)[O-])c1)C(=O)Nc1cccc(C(=O)O)c1	TDP1 cell CPT 20.6µM, DT40 TDP1 no CPT inconclusive
COc1ccc(CC(=O)Nc2cc(S(=O)(=O)Nc3ccc(OC)cc3)ccc2OC)cc1	TDP1 cell CPT 21µM, DT40 TDP1 no CPT 21µM
CCC1(c2ccc(F)cc2)NC(=O)N(CC(=O)c2cc(C)n(C3CC3)c2C)C1=O (configuration not stated)	TDP1 cell CPT inconclusive, DT40 TDP1 no CPT inconclusive
CN(C)C(CNC(C(=O)Nc1ccc(F)cc1)c1ccccc1)c1ccccc1 (configuration not stated)	IL-1B inflam inh -80, DT40 TDP1 no CPT inconclusive
Cc1ccc(-c2nc3ncccc3o2)cc1NC(=O)COc1ccc(C(C)C)cc1	TDP1 cell CPT inconclusive, DT40 TDP1 no CPT 16µM (no result: Chronic BCR inh, IL-1B inflam inh, SW480 rereplic, MCF10A rerep)
CC(=O)Nc1ccc(-c2ccnc3c2CC(C(=O)NCC2CC2)O3)cc1 (configuration not stated)	TDP1 cell CPT 13µM, DT40 TDP1 no CPT 8.2µM (no result: Chronic BCR inh, SW480 rereplic, MCF10A rerep)
COc1ccc2[nH]c(=O)c(CN(Cc3nnnn3Cc3ccc(F)cc3)CC3CCCO3)cc2c1 (configuration not stated)	TDP1 cell CPT inconclusive, DT40 TDP1 no CPT inconclusive
Cc1cccc(N2CC(C(=O)Nc3ccc(S(=O)(=O)N4CCCCC4)cc3)CC2=O)c1C (configuration not stated)	TDP1 cell CPT inconclusive, IL-1B inflam inh inconclusive, DT40 TDP1 no CPT inconclusive, MCF10A rerep 13µM
Cc1cc(-c2ccccc2)nc(N/N=C/c2ccccc2)n1	Chronic BCR inh inconclusive, TDP1 cell CPT 21µM, DT40 TDP1 no CPT 23µM
CCN(CC)CCC(=O)c1ccc(F)cc1	TDP1 cell CPT 2.9µM, DT40 TDP1 no CPT 2.3µM
CN(C)CCCNc1oc(/C=C/c2ccccc2)nc1C#N	none
Cc1ccccc1OCCn1cc(C(=O)O)c2ccccc21	Chronic BCR inh inconclusive
COc1ccc(-n2nc(C(=O)NCC(=O)NCc3cccc(F)c3)c3ccccc3c2=O)cc1Cl	DT40 TDP1 no CPT inconclusive, MCF10A rerep inconclusive
COc1cccc(C(C)=NNc2ccc([N+](=O)[O-])cc2[N+](=O)[O-])c1OC	TDP1 cell CPT inconclusive, DT40 TDP1 no CPT 21µM (no result: Chronic BCR inh, SW480 rereplic, MCF10A rerep)
NC1=NC[C@H](Cc2ccc(O)cc2)N1CCc1cc(C(F)(F)F)cc(C(F)(F)F)c1	TDP1 cell CPT inconclusive, DT40 TDP1 no CPT inconclusive
CC(=NNc1ccccc1)C(C)=NNc1ccccc1	none (no result: Chronic BCR inh)
CC1CCc2c(sc(NC(=O)CCc3nc4ccccc4c(=O)[nH]3)c2C#N)C1 (configuration not stated)	TDP1 cell CPT 16µM, DT40 TDP1 no CPT 18µM
Cc1nccn1CCC(=O)NC1CC(C)(C)Cc2c1cnn2-c1ccccc1 (configuration not stated)	none (no result: Chronic BCR inh, SW480 rereplic, MCF10A rerep)
O=C(Cn1c(=O)n(Cc2ccccc2)c(=O)c2ccccc21)NCc1ccco1	Chronic BCR inh inconclusive, TDP1 cell CPT inconclusive, IL-1B inflam inh inconclusive, DT40 TDP1 no CPT inconclusive
Cc1cccc(C)c1Nc1cn[nH]c1	none (no result: Chronic BCR inh, SW480 rereplic, MCF10A rerep)
CS(=O)(=O)c1ccc(N)c(SSc2cc(S(C)(=O)=O)ccc2N)c1	TDP1 cell CPT inconclusive, IL-1B inflam inh -95, DT40 TDP1 no CPT inconclusive, MCF10A rerep 3.7µM
CN(/N=C/c1ccc(O)cc1O)c1nc(-c2ccccc2)cc(-c2ccccc2)n1	TDP1 cell CPT 21µM, DT40 TDP1 no CPT 12µM, SW480 rereplic inconclusive, MCF10A rerep 18µM
COCCn1c(Cc2ccccc2)nnc1SCC(=O)Nc1oc(C)c2c(C)n[nH]c(=O)c12	none

Screens from PubChem BioAssay.
